# Assay outcomes as filed in PubChem BioAssay.
# TR SRC2 fluor cs – Texas Red fluorescence interference in TRb-SRC2 counter-screen. Potency, µM (series often up to 106 µM), inactives show at the highest dose fluorescence change, negative = quenching. TRb/SRC2 Texas Red total fluorescence interference. 280,000 tested, 0.29% active; active = well fitted curve in either direction with a large enough effect; inconclusive = small, poorly fitted or top-dose-only effect
#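 Flags fluorescent or light-absorbing compounds by total fluorescence, S + 2P, at 555 nm excitation and 632 nm emission. Mixture: 20 nM Texas Red SRC2 peptide, 0.6 uM human TRb LBD, 1 uM T3, 5% DMSO; compound exposure 5 h at ambient temperature.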
# RGS12 GoLoco inh – RGS12 GoLoco-Gai1 interaction inhibition; AID 880; Potency, µM (titrated, usually from 61.6 µM), inactives show at the highest dose activity, negative = inhibition, usual class: inhibitors; Gai1:RGS12 GoLoco peptide FP, rhodamine, 10 min; 230,000 tested, 0.44% active; P63096; active = well fitted inhibition curve with a large enough effect, not every such curve was filed as active; inactive = no such curve, though single readings can be large or run the other way; also: nearly all actives have a fitted effect of over 30% in size
# Tau ThT inhib – blocks human tau fibril formation measured by thioflavin T; P10636; recombinant tau K18 P301L, heparin-induced fibrillization, ThT fluorescence; 270,000 tested, 2.1% active; AID 1460; Potency, µM (top dose mostly 57.4 µM), inactives show at the top dose activity, negative = inhibition, most hits filed as inhibitors; also: nearly all actives have a fitted effect of over 55% in size
# Target sequence (P10636 561-689 P618L limits assumed): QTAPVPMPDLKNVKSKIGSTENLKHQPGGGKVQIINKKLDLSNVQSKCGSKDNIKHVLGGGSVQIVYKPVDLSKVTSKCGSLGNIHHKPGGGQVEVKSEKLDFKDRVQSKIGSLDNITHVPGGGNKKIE
#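 Recombinant human tau K18 fragment […] carrying P301L, 15 uM unlabeled plus 0.24 uM Alexa 594-labeled, was fibrillized with 20 uM heparin in 100 mM sodium acetate pH 7 for 6 hr at 37 C; 30 uM ThT fluorescence read after 1 hr.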
# Tau FP inhib – tau fibrillization inhibition (FP) | P10636 | K18 P301L tau heparin fibrillization, Alexa594 FP, 6 h | Potency, µM (series often up to 57.7 µM), without a hit: at the highest dose activity, negative = inhibition, hits mostly inhibitors | 280,000 tested, 0.39% active | AID 1468; also: nearly all actives have a fitted effect of over 55% in size
#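 K18 P301L tau (15 uM unlabeled/0.24 uM Alexa 594-labeled, final) + compound + heparin 20 uM final; 100 mM NaOAc pH 7; 6 hr 37 C; ThT 30 uM final added, 1 hr RT; FP ex 555/em 632 nm.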
# Tau fluor cs – counter-screen for tau fibril formation inhibitors; tau K18 P301L Alexa594 fluorescence, heparin fibrillization; Potency, µM (top dose mostly 57.7 µM), inactives show top-dose activity change, negative = decrease; 280,000 tested, 0.93% active; also: nearly all actives have a fitted effect of over 55% in size
#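 Human tau K18 P301L (15 uM unlabeled, 0.24 uM Alexa 594-labeled) in 100 mM sodium acetate pH 7 with 20 uM heparin, 6 hr at 37 C. ThT 30 uM added, 1 hr ambient; Alexa 594 FP and total fluorescence read at 555/632 nm.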
# TRb SRC2 PPI – TRbeta-SRC2 interaction inhibition | P10828 | TRbeta-SRC2 peptide binding, fluorescence polarization; receptor liganded with 1 µM T3 | Potency, µM (titrated, usually from 106 µM), without a hit: top-dose activity change, negative = inhibition, most hits filed as inhibitors | 280,000 tested, 0.065% active | AID 1469;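 also: plate controls were bound peptide for no effect and peptide without receptor for full effect; nearly all actives have a fitted effect of over 50% in size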
# Target sequence (P10828 whole entry, looked up): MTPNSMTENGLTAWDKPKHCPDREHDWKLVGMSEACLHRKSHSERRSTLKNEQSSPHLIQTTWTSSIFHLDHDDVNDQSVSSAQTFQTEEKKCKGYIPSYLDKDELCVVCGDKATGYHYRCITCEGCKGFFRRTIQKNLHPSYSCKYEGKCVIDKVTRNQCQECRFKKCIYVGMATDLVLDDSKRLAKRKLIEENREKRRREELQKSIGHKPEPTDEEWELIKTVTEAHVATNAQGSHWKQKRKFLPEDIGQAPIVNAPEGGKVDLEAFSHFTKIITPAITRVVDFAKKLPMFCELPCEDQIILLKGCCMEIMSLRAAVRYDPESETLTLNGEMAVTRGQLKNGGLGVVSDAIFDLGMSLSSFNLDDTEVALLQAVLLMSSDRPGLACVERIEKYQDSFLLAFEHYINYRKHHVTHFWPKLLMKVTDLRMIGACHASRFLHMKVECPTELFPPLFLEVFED
#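 Decrease in fluorescence polarization of 20 nM Texas Red SRC2 coactivator peptide flagged inhibition of its binding to 0.6 uM TRb LBD; 1 uM T3 included, incubation 5 hr, ex 555/em 632 nm.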
# Numbers without * were called inactive; ? = inconclusive; . = no result shown; [ ] = remark or other dose. Shown are actives, neighbours in structure and some others; about 3.2% of the full set was active somewhere. Unless noted, calls follow the shape of the dose curve; as a rule, active = well fitted curve in the direction sought with a large enough effect; inconclusive = small, poorly fitted or top-dose-only effect, or another doubt; inactive = no such curve, though single readings can be large; an effect the other way counts as inactive or inconclusive. Unless noted, % is scaled to controls: 0 for no effect and ±100 for the full control effect; potency is read from the fitted curve at half-maximal effect.
SMILES,TR SRC2 fluor cs,RGS12 GoLoco inh,Tau ThT inhib,Tau FP inhib,Tau fluor cs,TRb SRC2 PPI
C=CCOC(=O)C(C(=O)CC)C(NC(=O)OC)c1ccc(F)cc1 (stereo unspecified),1%[11.2 µM],.,-8%[11.5 µM],4%[11.6 µM],-8%[11.6 µM],6%[11.2 µM]
O=C1C=C(NCc2ccc(Cl)cc2)CC(c2ccco2)C1 (stereo unspecified),1%,6%,-5%,-7%,-6%,-7%
CCOC(=O)CC1C(=O)NCCN1c1nc2c(C)cccn2c(=O)c1/C=C1\SC(=S)N(CC(C)C)C1=O (stereo unspecified),-3%,160%,10µM*,-11%,-13%,11%
C/C(CCN1CCc2nc(-c3ccccc3)c(-c3ccccc3)cc2C1)=N\O[C@@H](C)CN1CCCCc2nc(C)c(C)cc21,0%[11.2 µM],.,-8%[11.5 µM],-1%[11.6 µM],-1%[11.6 µM],2%[11.2 µM]
O=C(N/N=C1/C[C@@H](O)[C@@H](O)[C@@H]2[C@@H]3C(=O)N(Cc4ccccc4)C(=O)[C@H]3CC[C@H]12)OCc1ccccc1,1%[11.2 µM],.,-7%[11.5 µM],-3%[11.6 µM],-7%[11.6 µM],-2%[11.2 µM]
O=C1C=CC(=O)c2c1ccc1c2ccc2ccccc21,-5%[53 µM],-20%[21.6 µM],.,.,.,1%[53 µM]
COc1cc(C(=O)Nc2ccc(N(C)C)cc2)cc(OC)c1OC,-2%,.,16µM*,10%,-17%,-3%
CN(C)c1ccc(C(=O)Nc2cccc(-c3nc4cccnc4s3)c2)cc1,-1%,.,3%,?,-10%,0%
CC1CCCCN1C(=O)Cn1cc(/C=C2/C(=O)Nc3ccccc32)c2ccccc21 (stereo unspecified),-10%,6%,10µM*,15%,?,5%
O=C1NN(c2ccc(Cl)c(Cl)c2)C(=O)/C1=C/c1cccc(OC(=O)c2cccs2)c1,-14%,17%,16µM*,?,?,7%
Cc1ccc(NC(=O)Cn2c(=O)n(Cc3nc(-c4ccccc4)no3)c(=O)c3ccccc32)cc1C,-2%,.,22%,?,-21%,-13%
CC/C(=N/Nc1ccccc1C)c1cnnc(SC)n1,-1%,-4%,3.5µM*,?,-20%,4%
N#CCCn1cnc2c1NC=NC2Cl (stereo unspecified),-1%,5%,-3%,5%,0%,7%
COC(=O)c1c(NC(=O)CN2CCC3(O)CCCCC3C2c2ccc(OC)cc2OC)sc(C)c1C (stereo unspecified),100µM*[quencher],107%,9%,0%,3%,?
COc1ccc2c(c1OC)C(Cc1ccccc1)N1CCc3cc4c(cc3C1=C2)OCO4 (stereo unspecified),0%,22%,16µM*,-11%,?,4%
O=S(=O)(Nn1c(O)c(C=C2N=c3ccccc3=N2)sc1=S)c1ccccc1,-4%,15%,11µM*,0%,?,10%
O=C1CC(/C=C/c2ccc([N+](=O)[O-])cc2)=Nc2ccccc2N1,0%,9%,4µM*,6%,?,-7%
CS(=O)(=O)N1CCc2cc(C(=O)Nc3ccc(C(F)(F)F)cc3)ccc21,0%,.,4%,?,-16%,-7%
CCOc1ccc(-c2cc(-c3nc(-c4cc(OC)c(OC)c(OC)c4)no3)[nH]n2)cc1,-2%,.,?,-4%,-25%,-6%
Fc1ccc2[nH]c3c(N4CCc5ccccc5C4)ncnc3c2c1,-2%,9%,-6%,-4%,?,8%
Cc1c(N=Nc2ccc(O)cc2)c(=O)n(-c2ccccc2)n1C,-1%,9%,2%,3%,-6%,0%
CC1=NOC2(C1)N(C)c1ccccc1C2(C)C (stereo unspecified),2%,-28%,9%,-3%,7%,-14%
C[C@H]1OC(=O)CC[C@@H]2[C@]1(C)CCC1[C@@]2(C)CC[C@@]2(C)C3CC(C)(C)CC[C@]3(CO)CC[C@]12C (stereo partly specified),0%,0%,-2%,-7%,-2%,-4%
Cc1cc(C)cc(NC(=O)C2CCCN2S(=O)(=O)c2ccc3nc(-c4ccccc4)[nH]c3c2)c1 (stereo unspecified),-2%,.,11%,?,14µM*[quencher],-2%
O=C1C=C(N(CCO)Cc2ccccc2)c2ccccc2C1=O,-4%,10%,13µM*,?,-27%,?
SMILES,TR SRC2 fluor cs,RGS12 GoLoco inh,Tau ThT inhib,Tau FP inhib,Tau fluor cs,TRb SRC2 PPI
CC1=CC(=O)C2=C(C)C[C@H](OC(=O)Cc3ccccc3)C3[C@H](OC(=O)[C@H]3C)C12 (stereo partly specified),-2%,5%,-12%,-3%,-11%,9%
C=CCSC1=N/C(=C\C=C\c2ccco2)C(=O)S1,?,23%,13µM*,?,?,-4%
CC(=O)Oc1ccc(-c2csc(Nc3ccc(S(N)(=O)=O)cc3)n2)cc1,-7%,16%,0%,11%[2.34 µM],12%[2.34 µM],5%
CC(=O)Nc1ccc(-c2csc(Nc3ccccn3)n2)cc1,-3%,8%,.,15%,?,4%
Cc1cc[n+](-c2[nH]c(=O)sc2/C=N/N=C(\[O-])c2ccccc2)cc1,-11%,12%,-17%,0%,-9%,6%
C[C@H]1Cc2c(-c3ccccc3)nc3c(c2CO1)CN(C(=O)Nc1cccc(C#N)c1)CC3,0%[11.2 µM],3%[14.2 µM],-5%[11.5 µM],-2%[11.6 µM],-17%[11.6 µM],4%[11.2 µM]
CC(C)[C@H](NC(=O)[C@H](CCCCN)NC(=O)[C@@H](NC(=O)[C@@H]1CCCN1C(=O)[C@H](CCCN=C(N)N)NC(=O)[C@H](CCCN=C(N)N)NC(=O)[C@H](CCCCN)NC(=O)[C@H](CCCCN)NC(=O)CNC(=O)[C@@H](NC(=O)[C@@H]1CCCN1C(=O)[C@@H](N)CCCCN)C(C)C)C(C)C)C(=O)N[C@@H](Cc1ccc(O)cc1)C(=O)N1CCC[C@H]1C(=O)O,-3%,.,.,.,.,-1%
CCc1ccc2c(O)c3c(cc2c1C(=O)OC)C(=O)c1c(O)ccc(O)c1C3=O,19%,38%,3.2µM*,?,?,9%
CC(C)(C)N1C(=O)[C@H]2[C@@H]3[C@H](O)C=CC(=O)[C@H]3CC[C@H]2C1=O,-4%[11.2 µM],.,-13%[11.5 µM],2%[11.6 µM],-15%[11.6 µM],0%[11.2 µM]
COCCn1c(=O)c(-c2ccc(Cl)cc2)nc2cnc(Oc3cccc(Cl)c3)nc21,.,-2%,.,.,.,.
CC1=CCC(C(C)(C)O)CC1 (stereo unspecified),3%[201 µM],-11%,.,.,.,10%[201 µM]
CCN1C(=O)/C(=C\c2ccc(-c3ccc([N+](=O)[O-])cc3OC)o2)SC1=Nc1cccc(C(=O)O)c1,3%,14%,14µM*,-17%,?,-2%
COc1ccc(-c2cn3cccnc3n2)cc1NC(=O)Nc1ccc(Cl)cc1,-2%,.,?,-8%,14µM*[quencher],-1%
O=C(Nn1c(O)c(C=C2N=c3ccccc3=N2)sc1=S)c1ccccc1Cl,-6%,9%,11µM*,?,18µM*[quencher],-7%
OC(CN1CCNCC1)Cn1c2ccc(Br)cc2c2cc(Br)ccc21 (stereo unspecified),-4%,-6%,10%,?,?,0%
COc1cc(OC)c2cc(C(=O)N/N=C/c3cccc(OC)c3O)[nH]c2c1,-18%,6%,5µM*,?,?,3%
COc1ccc(/C=C2\CCC/C(=C\C=N\N(C)C)C2=O)cc1,-6%,18%,2.5µM*,0%,-29%,1%
COc1cccc(Oc2cn[nH]c2-c2ccc(O)cc2O)c1,-1%,-4%,-9%,?,?,6%
CC(=O)C1=C(C)NC(SCC(=O)c2ccc(C)cc2)=C(C#N)C1c1ccco1 (stereo unspecified),-2%,31%,16µM*,?,14µM*[quencher],-5%
O=C(c1ccccc1F)N1CCN(c2ccc([N+](=O)[O-])c(NCc3cccnc3)c2)CC1,-1%,3%,16µM*,5%,-15%,-1%
CCOc1cc(/C=C(/C#N)C(=O)Nc2ccc(O)cc2)cc(Br)c1O,-17%,-4%,8.9µM*,13%,?,-1%
COc1ccc(-c2nc3c(c4c2C[C@H](c2ccccc2)OC4)CN(C(=O)c2cc(I)ccc2F)CC3)c(C)c1,-3%[11.2 µM],7%[14.2 µM],1%[11.5 µM],-1%[11.6 µM],6%[11.6 µM],2%[11.2 µM]
Cc1ccc(-c2cc(-c3ccco3)c3c(N)c(C(=O)NN)oc3n2)cc1,-10%,29%,10µM*,-2%,?,-9%
Cc1cccc(Cn2cc(C(=O)Nc3ccc(F)c(C(F)(F)F)c3)ccc2=O)c1,1%,.,20%,25µM*,?,-3%
